The values that follow come from PubChem BioAssay (NCATS).

The structures appear in SMILES notation. Records with an inconclusive call do not appear. Calls of active or inactive are those of the source. Unless noted, calls come from the whole dose curve; as a rule, active = well fitted curve in the direction sought with a large enough effect; inconclusive = small, poorly fitted or top-dose-only effect, or another doubt; inactive = no such curve, though single readings can be large; an effect the other way counts as inactive or inconclusive.

A short description of assay [1]: qHTS assay for measurement of the activity of small molecule inhibitors on Zika virus induced Caspase-3 activity in human iPSC derived neural progenitor cells (hNPCs) (AID 1224857). Note: % of control where 0% means no effect; nearly all actives have a fitted effect of over 65% in size. In a few lines: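 hNPCs seeded 350 cells/well, cultured 16–20 h; compounds added 1 h before ZIKV (2 FFU/cell), 37 C 6 h. Caspase-Glo 3/7 luminescence after 30 min RT; % inhibition from induction scaled to uninfected (0%) and infected (100%) wells.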
Background: In qHTS, concentration-response curves come from the screen itself.

Assay [2] is described as follows: qHTS assay for measurement of the activity of small molecule inhibitors on Zika virus induced Caspase-3 activity in human astrocytoma cells (AID 1224859).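 Note: plate controls were ZIKV-infected untreated cells for no effect and uninfected cells for full effect.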 The method, boiled down:
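Luminescence read-out (Caspase-Glo 3/7, 30 min RT) of caspase activity in SNB-19 cells infected 6 h with ZIKV, 2 FFU/cell, after 1 h compound pretreatment; % inhibition from induction normalised to uninfected (0%) and infected (100%) wells.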

Assay [3] can be described thus: High-throughput drug toxicity screening in the BPDCN cell line Cal-1 (AID 1224825; call rule not given here). The settings on record: Cal-1 BPDCN cell viability, qHTS; at 45.8 µM (top of the series). The method, boiled down:
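Viability of the BPDCN line Cal-1 is measured as ATP-based luminescence (CellTiter-Glo) following 48 h incubation with compounds. Percent activity uses DMSO-treated wells as 100% and 9.2 uM bortezomib as 0%.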

Assay [4] is described as follows: qHTS Screen of the MIPE 4.0 Collection Against Ewings Sarcoma (RDES) (AID 1259252). Note: potency is the fitted concentration of half-maximal effect; nearly all actives have a fitted effect of over 35% in size. The method, boiled down: (§1)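 Here, cells in 5% FBS RPMI were exposed for two days (48 h) to compound dilutions added four hours after plating. ATP-based CellTiter-Glo luminescence measured viability, normalized to vehicle and no-cell blanks.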
Assay [5] can be described thus: P-glycoprotein substrates identified in KB-8-5-11 adenocarcinoma cell line, qHTS therapeutic library screen (AID 1346987). Note: nearly all actives have a fitted effect of over 65% in size. Note: potency is the fitted concentration of half-maximal effect. In a few lines:
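Luminescence from CellTiter-Glo, read 5 min after addition, quantified survival of KB-8-5-11 (P-gp-overexpressing) cells exposed to compounds for 72 h. AC50 was derived from concentration-response curves.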

A short description of assay [6]: P-glycoprotein substrates identified in KB-3-1 adenocarcinoma cell line, qHTS therapeutic library screen (AID 1346986). Note: nearly all actives have a fitted effect of over 60% in size. In a few lines:
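72 h cell-killing screen, 500 cells/well, CellTiter-Glo luminescence. Paired lines KB-3-1/KB-8-5-11; P-gp dependence checked by tariquidar co-treatment and HEK-293 MDR-19 versus empty-vector cells.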

Assay [7] can be described thus: qHTS Screen of the MIPE 4.0 Collection Against Ewings Sarcoma (TC71) (AID 1259253). Note: potency is the fitted concentration of half-maximal effect; nearly all actives have a fitted effect of over 40% in size. The method, boiled down:
as §1

Assay [8] is described as follows: qHTS Screen of the MIPE 4.0 Collection Against Ewings Sarcoma (EW8) (AID 1259255). Note: potency is the fitted concentration of half-maximal effect; nearly all actives have a fitted effect of over 35% in size. In a few lines: as §1
Assay [9] in a line: qHTS Screen of the MIPE 4.0 Collection Against Ewings Sarcoma (TC32) (AID 1259256). Note: potency is the fitted concentration of half-maximal effect; nearly all actives have a fitted effect of over 45% in size. In a few lines:
as §1

Assay [10] can be described thus: qHTS assay to identify small molecule inhibitors of chordoma cells - UCH-1 (AID 1259355). Note: % is set by controls: 0 for no effect and ±100 for the full control effect; nearly all actives have a fitted effect of over 55% in size. The method, boiled down: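 A 48hr growth-inhibition format: each drug tested at 15 concentrations together with added auranofin, camptothecin, doxorubicin, rubitecan and topotecan, with cell viability quantified as CellTiter-Glo luminescence.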

Take `Clc1cnc(Oc2ccc(Oc3ncc(Cl)cc3Cl)cc2)c(Cl)c1`: the Potency result in [1] and in assay [2] was “inactive” throughout.
As to `c1ccc2sc(C3(N4CCCCC4)CCCCC3)cc2c1`, the Potency entry in assay [1] and in [2] was “inactive” throughout.
In the case of `O=C(Nc1ccccc1-c1ccc(Cl)cc1)c1cccnc1Cl`, the Potency result in assay [1] is “inactive”.
Take `NC(CCP(=O)(O)O)C(=O)O` (stereo unspecified): the Potency result in assay [1] and in assay [2] was “inactive” throughout.
As to `CC[C@@H]1C(=O)OC[C@@H]1Cc1cncn1C`, the Potency result in assay [1] is “inactive”.
The same measure, in the same setting: next, `CC(C)[C@H]1CN[C@H](C(=O)O)[C@H]1CC(=O)O`: “inactive”.
On to `CC(O)CN1CCN(CC(=O)[O-])CCN(CC(=O)[O-])CCN(CC(=O)[O-])CC1.[Gd+3]` (stereo unspecified), for which the Potency result in assay [1] is “inactive”.
Take `Fc1cc(Br)ccc1CBr`: the Potency result in [1] and in assay [2] was “inactive” each time.
Consider `C[N+]1(C)C2CCC1CC(OC(=O)C(CO)c1ccccc1)C2` (stereo unspecified), for which the Potency result in [1] and in [2] was “inactive” in each case.
On to `N=c1c2c(-c3ccccc3)c(-c3ccccc3)n(Cc3ccccc3)c2ncn1C1CCC(O)CC1` (stereo unspecified), for which the viability (% of control) in assay [3] stood at 11.7%. Also, the Potency entry in [2] is “inactive”. The Potency was 1.18 µM (active) in assay [4] and 0.935 µM (active) in assay [5].
As for `CCCN1CCO[C@@H]2c3cc(O)ccc3OC[C@H]21`, the Potency entry in assay [1] and in [2] was “inactive” throughout.
For `CC1(C)CC/C(=C/c2ccc(Cl)cc2)C1(O)Cn1cncn1` (stereo unspecified), the Potency result in assay [1] and in [2] was “inactive” throughout.
Regarding `O=C(N[C@@H](COc1ccc2[nH]c(=O)[nH]c2c1)c1ccccc1)c1cccn(Cc2ccc(F)c(F)c2)c1=O`, the viability (% of control) in [3] was 36.8%. Besides, in assay [2], the Potency entry was “inactive”. For the same molecule, the Potency in assay [4] was 23.5 µM (active).
Consider `O=C1CCCN1CC#CCN1CCCC1`, for which the Potency result in assay [1] and in [2] was “inactive” in each case.
For `COc1ccc2c(c1)CN(C)CC2c1ccc(Cl)c(Cl)c1` (stereo unspecified), in assay [3], the viability (% of control) turned out to be 12.2%. The Potency result in [1], in [2], in assay [6] and in assay [5] was “inactive” each time.
In the case of `O=C(O)[C@@H]1CCN1`, the Potency entry in assay [1] and in assay [2] was “inactive” throughout.
As to `COCC1(CO)C(=O)C2CCN1CC2` (stereo unspecified), in [3], the viability (% of control) came to 2.52%. In addition, the Potency entry in assay [2] is “inactive”. Besides, the Potency in assay [4] was 2.09 µM (active); in assay [7], 2.35 µM (active); in assay [8] it was 2.64 µM (active).
Turning to `O=S(=O)(c1ccc(Cl)cc1)c1ccc(Cl)cc1`, the Potency result in assay [1] and in assay [2] was “inactive” throughout.
With `c1ccc(CCCN2CCN(CCOC(c3ccccc3)c3ccccc3)CC2)cc1`, the viability (% of control) in assay [3] was 5.14%. In addition, the Potency result in assay [2] was “inactive”. Besides, the results for the Potency in [7], in assay [9] and in assay [5] were 16.6 µM (active), 20.9 µM (active) and 18.7 µM (active), respectively.
Regarding `CCc1c(C(=O)C(N)=O)c2c(OCC(=O)O)cccc2n1Cc1ccccc1`, the viability (% of control) in [3] came to 115%. The Potency entry in assay [1], in assay [2], in assay [6] and in assay [5] was “inactive” in each case. The Potency in [7] is 20.9 µM (active).
For `C#CCOC(=O)C1=CCCN(C)C1`, the Potency entry in assay [1] and in assay [2] was “inactive” in each case.
In the case of `CCOC(=O)Nc1ccc(NCc2ccc(F)cc2)cc1N`, the viability (% of control) in [3] amounted to 105%. For the same molecule, the Potency result in assay [1] and in assay [2] was “inactive” each time. For the same molecule, the Potency in [7] was 29.6 µM (active); in assay [9], 20.9 µM (active).
Turning to `COc1ccc(C(=O)c2c(C)n(CCN3CCOCC3)c3cc(I)ccc23)cc1`, in assay [3], the viability (% of control) is 5.23%. Besides, the Potency entry in [2] was “inactive”.
For the molecule `CCC(=O)O[C@@H]1C=C2CCC3C(CCC4(C)C3CC[C@@H]4OC(=O)CC)C2CC1` (stereo partly specified), the Potency result in assay [1] and in assay [2] was “inactive” each time.
With `O=C(O)c1cc(Oc2ccc(C(F)(F)F)cc2Cl)ccc1[N+](=O)[O-]`, the Potency result in assay [1] and in assay [2] was “inactive” each time.
On to `Nc1ccc(Cl)cc1N`, for which the Potency entry in [1] and in assay [2] was “inactive” in each case.
For `CCOP(=O)(NC(C)C)Oc1ccc(SC)c(C)c1` (stereo unspecified), the Potency entry in [1] and in assay [2] was “inactive” in each case.
`CC(C)N[C@@H]1CCn2c(=O)[nH]c3cccc(c32)[C@@H]1O`: in assay [3], the viability (% of control) is 7.1%. The Potency entry in assay [2] and in [5] was “inactive” in each case. Further, the Potency was 1.18 µM (active) in assay [4], 8.33 µM (active) in assay [7] and 7.43 µM (active) in assay [8].
For the molecule `O=C(Cc1ccc(Cl)c(Cl)c1)N1CCCCC1CN1CCCC1` (stereo unspecified), the Potency entry in assay [1] and in assay [2] was “inactive” each time.
As to `Nc1ccc([N+](=O)[O-])cc1`, the Potency entry in assay [1] and in assay [2] was “inactive” in each case.
Regarding `CS(=N)(=O)CC[C@H](N)C(=O)O` (stereo partly specified), the Potency entry in assay [1] and in [2] was “inactive” each time.
On to `O=S(=O)(CC1CS1)c1ccc(Oc2ccccc2)cc1` (stereo unspecified), for which the viability (% of control) in assay [3] stood at 3.02%. Also, the Potency result in assay [2] and in assay [5] was “inactive” throughout. Moreover, the Potency was 20.9 µM (active) in assay [8] and 16.6 µM (active) in assay [9].
As to `CC(C)(C)C(O)C(Oc1ccc(Cl)cc1)n1cncn1` (stereo unspecified), the Potency entry in assay [1] and in [2] was “inactive” in each case.
As for `C=CCC1=C(C)C(OC(=O)C2C(C=C(C)C)C2(C)C)CC1=O` (stereo unspecified), the Potency result in assay [1] and in [2] was “inactive” throughout.
On to `C[C@@H](N)Cc1cnc[nH]1`, for which the Potency entry in assay [1] and in assay [2] was “inactive” each time.
As to `CCCN(CCC)c1c([N+](=O)[O-])cc(S(N)(=O)=O)cc1[N+](=O)[O-]`, the Potency entry in assay [1] and in assay [2] was “inactive” in each case.
For `COc1cc(C(O)CN)ccc1O` (stereo unspecified), the Potency entry in assay [1] and in assay [2] was “inactive” throughout.
Regarding `CN[C@@H]1C[C@@H](c2ccc(Cl)c(Cl)c2)c2ccccc21`, the Potency entry in assay [1], in assay [2] and in assay [10] was “inactive” throughout.
As for `CCCCCCCCCCCCCCCC[N+](C)(C)C`, the Potency entry in assay [1] and in assay [2] was “inactive” in each case.
